NS1 function inh = influenza NS1 inhibition; hit rate 0.4% among 270,000; AID 2326; Potency, µM (highest dose often 46.1 µM); calls by dose curve; note: actives are rising curves; nearly all actives have a fitted effect of over 50% in size
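Recovery from NS1-induced slow growth read by OD600 in budding yeast switched to galactose assay medium (pH 6.0, -URA) at 1:100 dilution. Compound 23 nl per well; the matching strain lacking NS1 serves as control.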
Shiga inhibitor = Shiga toxin inhibition | AID 2315 | inhibition, % at 38.7 µM | hit rate 9.2% among 290,000 | Vero cells, Shiga toxin protein synthesis inhibition reporter; in the data active = inhibition mostly above about 28%, no sharp cut-off; inactive = mostly below about 43%
LmPK inhibitor = LmPK (Leishmania mexicana) enzyme inhibition. purified LmPK, Kinase-Glo ATP luminescence, 1 h. Potency, µM (titrated, usually from 57.5 µM), actives largely listed as inhibitors. hit rate 0.37% among 290,000. AID 1721
Target sequence (Q27686 whole entry, looked up): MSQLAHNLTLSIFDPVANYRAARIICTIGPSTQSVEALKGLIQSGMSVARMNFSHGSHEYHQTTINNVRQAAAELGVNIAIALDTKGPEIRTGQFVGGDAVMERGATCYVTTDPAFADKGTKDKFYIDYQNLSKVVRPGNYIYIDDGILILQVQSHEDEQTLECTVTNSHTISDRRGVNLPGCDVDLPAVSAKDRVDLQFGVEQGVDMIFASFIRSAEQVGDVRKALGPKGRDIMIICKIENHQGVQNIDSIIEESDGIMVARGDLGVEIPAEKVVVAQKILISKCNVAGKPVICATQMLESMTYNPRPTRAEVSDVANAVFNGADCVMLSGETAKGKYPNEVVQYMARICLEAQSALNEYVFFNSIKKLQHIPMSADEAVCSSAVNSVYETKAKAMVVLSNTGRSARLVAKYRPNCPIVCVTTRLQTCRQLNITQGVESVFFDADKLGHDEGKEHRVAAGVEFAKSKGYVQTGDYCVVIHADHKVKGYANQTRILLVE
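0.1 nM LmPK, 0.5 mM PEP, 0.1 mM ADP; 50 mM imidazole pH 7.2, 7 mM MgCl2, 50 mM KCl; 1 h RT. Kinase-Glo luminescence readout, normalized to no-enzyme (full inhibition) and uninhibited wells.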
SARS PLpro yeast = SARS-CoV PLP inhibition in yeast; S. cerevisiae expressing SARS-CoV PLpro, growth rescue; Potency, µM (highest dose often 32.9 µM), most hits filed as activators; hit rate 0.19% among 330,000; AID 485353; calls by dose curve; note: nearly all actives have a fitted effect of over 55% in size
Tb PYK inh = inhibitors of Trypanosoma brucei pyruvate kinase | Q57TT1 | TbPYK enzyme, Kinase-Glo Plus ATP luminescence, 45 min | Potency, µM (series often up to 76.8 µM), most hits filed as inhibitors | hit rate 0.12% among 410,000 | AID 624173; note: nearly all actives have a fitted effect of over 50% in size
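In this concentration-response screen, enzyme-free wells defined baseline while DMSO plates tracked drift. Each reaction combined TbPYK, substrate, compound and 130 uM ADP for 45 min at room temperature. Kinase-Glo Plus luminescence gave the signal.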
Cycloheximide cs = affects cycloheximide protein synthesis inhibition readout, counter-screen. cell reporter, cycloheximide protein synthesis inhibition counterscreen. max response, %. hit rate 12% among 300,000. AID 2314; in the data active = max response mostly above about 13%, no sharp cut-off; inactive = mostly below about 14%; note: read at 38.3 µM for the half of the compounds with a filed dose
A number is an active result; [ ] = remark or other dose. The sample as a whole holds a higher share of hits than the screen did. Unless noted, calls come from the whole dose curve; as a rule, active = well fitted curve in the direction sought with a large enough effect; inconclusive = small, poorly fitted or top-dose-only effect, or another doubt; inactive = no such curve, though single readings can be large; an effect the other way counts as inactive or inconclusive.

Screening COc1cccc(NC(=O)COC(=O)c2sccc2C)c1 returned SARS PLpro yeast inactive and Tb PYK inh inactive.
Screening Cc1ccc(NS(=O)(=O)c2cc(C(=O)NCc3ccccn3)ccc2Cl)cc1C returned NS1 function inh inactive, Shiga inhibitor inactive, LmPK inhibitor inactive, SARS PLpro yeast inactive, Tb PYK inh inactive and Cycloheximide cs inactive.
Screening CC(=O)c1csc(COc2ccccc2)n1 returned NS1 function inh inactive, Shiga inhibitor inactive, LmPK inhibitor inactive, SARS PLpro yeast inactive, Tb PYK inh inactive and Cycloheximide cs 17.
For CC(=O)CCc1ccc(OCCCCn2cncn2)cc1 the results were NS1 function inh inactive, Shiga inhibitor 51, LmPK inhibitor inactive, SARS PLpro yeast inactive, Tb PYK inh inactive and Cycloheximide cs 20.
For CC(/C=C/c1ccc2c(c1)OCO2)=N/NC(=O)c1cccnc1 the results were NS1 function inh inactive, Shiga inhibitor 62.0, LmPK inhibitor inactive, SARS PLpro yeast inactive, Tb PYK inh inactive and Cycloheximide cs 23.4.
For CNS(=O)(=O)c1cccc(C(=O)OCC(=O)Nc2sc3c(c2C#N)CCCCC3)c1 the results were NS1 function inh inactive, Shiga inhibitor 44, LmPK inhibitor inactive, SARS PLpro yeast inactive, Tb PYK inh inactive and Cycloheximide cs 26.
`O=S(=O)(Nc1cccc(-c2nc3cccnc3s2)c1)c1cccs1` gave NS1 function inh inactive, Shiga inhibitor 50, LmPK inhibitor inactive, SARS PLpro yeast inactive, Tb PYK inh inactive and Cycloheximide cs 18.
For CC(=O)c1cccc(NC(=O)COC(=O)Cn2cnc3ccccc32)c1 the results were SARS PLpro yeast inactive and Tb PYK inh inactive.
C=C(C)CSc1nc2c(cc1C#N)CCC2 was read as NS1 function inh inactive, Shiga inhibitor inactive, LmPK inhibitor inactive, SARS PLpro yeast inactive, Tb PYK inh inactive and Cycloheximide cs inactive.
`NC(COCc1ccccc1)c1csc(Nc2cc(NCCCO)ncn2)n1` (centres undefined) gave Tb PYK inh inactive.
For Cc1csc(NC(=O)C2CCCCC2C(=O)O)n1 (centres undefined) the results were NS1 function inh inactive, Shiga inhibitor inactive, LmPK inhibitor inactive, SARS PLpro yeast inactive, Tb PYK inh inactive and Cycloheximide cs inactive.
`COc1ccc(NC(=O)Nc2ccc([N+](=O)[O-])cc2)cn1` gave NS1 function inh inactive, Shiga inhibitor inactive, LmPK inhibitor inactive, SARS PLpro yeast inactive, Tb PYK inh inactive and Cycloheximide cs inactive.
For COc1ccc2nc(NC(=O)CN3CCOCC3)sc2c1 the results were NS1 function inh inactive, Shiga inhibitor inactive, LmPK inhibitor inactive, SARS PLpro yeast inactive, Tb PYK inh inactive and Cycloheximide cs 58.
For COc1cnc(-c2ccccn2)nc1Oc1ccccc1Cl the results were NS1 function inh inactive, Shiga inhibitor inactive, LmPK inhibitor inactive, SARS PLpro yeast inactive, Tb PYK inh inactive and Cycloheximide cs 30.
For COC(=O)C1=C(C)Nc2ccc(C)cc2S1 the results were NS1 function inh inactive, Shiga inhibitor inactive, LmPK inhibitor inactive, SARS PLpro yeast inactive, Tb PYK inh inactive and Cycloheximide cs 24.5.
`Cc1c(-c2nc(N)nc(Nc3ccc(F)cc3)n2)oc2ccccc12` gave NS1 function inh inactive, Shiga inhibitor 84, LmPK inhibitor inactive, SARS PLpro yeast inactive, Tb PYK inh inactive and Cycloheximide cs 22.
`Cc1ccc(N/N=C(\C#N)C(=N)N2CCCCC2)cc1` gave NS1 function inh inactive, Shiga inhibitor 82.4, LmPK inhibitor inactive, SARS PLpro yeast inactive, Tb PYK inh inactive and Cycloheximide cs 46.3.
COc1ccc(-c2nc3cc(NC(=O)COc4ccc(F)cc4)ccc3o2)cc1 was read as Tb PYK inh inactive.
For COc1ccc2c3c(c(=O)oc2c1)C1O[C@](c2ccsc2)(Cc2ccccc21)O3 the results were NS1 function inh inactive, Shiga inhibitor inactive, LmPK inhibitor inactive[11.5 µM], SARS PLpro yeast inactive[6.58 µM] and Cycloheximide cs inactive.
CC(=O)c1sc(NC(=O)COc2ccc(Cl)cc2Cl)nc1C was read as NS1 function inh inactive, Shiga inhibitor inactive, LmPK inhibitor inactive, SARS PLpro yeast inactive, Tb PYK inh inactive and Cycloheximide cs inactive.
COc1cc(C(=O)CSc2nccn2C)cc(OC)c1OC was read as NS1 function inh inactive, Shiga inhibitor inactive, LmPK inhibitor inactive, SARS PLpro yeast inactive, Tb PYK inh inactive and Cycloheximide cs inactive.
`O=C(Cc1ccc(NC(=O)C2CCN(C(=O)c3ccccc3)CC2)cc1)Nc1cccc(C(=O)N2CCCCC2)c1` gave Tb PYK inh inactive.
For CCOc1ccc(C(=O)Nc2nnc(C3=COCCO3)o2)cc1 the results were NS1 function inh inactive, Shiga inhibitor inactive, LmPK inhibitor inactive, SARS PLpro yeast inactive, Tb PYK inh inactive and Cycloheximide cs 8.4.
Screening CCOC(=O)c1ccc(NC(=S)Nc2cccc(N)n2)cc1 returned NS1 function inh inactive, Shiga inhibitor 81.2, LmPK inhibitor inactive, SARS PLpro yeast inactive, Tb PYK inh inactive and Cycloheximide cs 50.1.
Screening CCOC(=O)c1cccc(NC(=O)c2ccc3c(c2)nnn3C2CCCC2)c1 returned Tb PYK inh inactive.
Screening COc1ccc(Cc2nc3ccc(C(=O)NC(C)Cc4ncccc4C)cc3o2)cc1OC (centres undefined) returned NS1 function inh inactive, Shiga inhibitor inactive, LmPK inhibitor inactive, SARS PLpro yeast inactive, Tb PYK inh inactive and Cycloheximide cs 30.
Screening Cc1ccc(-c2cc(C(=O)N(Cc3ccc(C(C)(C)C)cc3)Cc3ccco3)no2)cc1 returned Tb PYK inh inactive.
`CC1C(c2ccc3c(c2)OCO3)c2cc3c(cc2OC1N1CCOCC1)OCO3` (centres undefined) gave Tb PYK inh inactive.
Screening CC(C)N(CCCNC(=O)Cn1c(=O)c2cccn2c2ccc(F)cc21)Cc1ccccc1 returned NS1 function inh inactive, Shiga inhibitor inactive, LmPK inhibitor inactive, SARS PLpro yeast inactive, Tb PYK inh inactive and Cycloheximide cs inactive.
Screening O=C(CSc1nc2ccccc2[nH]1)Nc1ccc2c(c1)CCC2 returned NS1 function inh inactive, Shiga inhibitor inactive, LmPK inhibitor inactive, SARS PLpro yeast inactive, Tb PYK inh inactive and Cycloheximide cs inactive.
CC(=O)Oc1ccccc1C(=O)Oc1ccc(/C=N/n2cnnc2)cc1 was read as NS1 function inh inactive, Shiga inhibitor inactive, LmPK inhibitor inactive, SARS PLpro yeast inactive, Tb PYK inh inactive and Cycloheximide cs inactive.
C[C@H](CO)N1C[C@H](C)[C@H](CN(C)Cc2cncnc2)Oc2cc(Br)ccc2S1(=O)=O was read as Tb PYK inh inactive.
`COc1cccc(C(=O)O/N=C(\N)CS(=O)(=O)c2ccccc2)c1` gave NS1 function inh inactive, Shiga inhibitor 62.9, LmPK inhibitor inactive, SARS PLpro yeast inactive, Tb PYK inh inactive and Cycloheximide cs 56.3.
`O=C(C[n+]1cn(C(F)F)c2ccccc21)c1ccc(OC(F)F)cc1` gave NS1 function inh inactive, Shiga inhibitor 61, LmPK inhibitor inactive, SARS PLpro yeast inactive, Tb PYK inh inactive and Cycloheximide cs 29.
